Rows were chosen to be rich in hits. Some 0.86% of all compounds tested hit in one or more screens of this group.
GLS inhibitor: inhibitors of human glutaminase (GLS). Potency, µM (titrated, usually from 45.5 µM), for inactives: top-dose activity change, negative = inhibition, usual class: inhibitors. 0.21% of 410,000 active. AID 624170. GLS enzymatic activity, qHTS titration. O94925
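Read-out is an Amplex red fluorescence increase coupled through glutamate oxidase and HRP, measured before and after 30 min room-temperature incubation. hKGA is in 45 mM KH2PO4 (pH 8.2) with 0.02% Tween-20; glutamine added as 1mM solution.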
BLM helicase inh: Bloom syndrome helicase (human) inhibition. P54132. recombinant BLM DNA unwinding, fluorescence dequenching. Potency, µM (top dose mostly 56.1 µM), for inactives: at the highest dose activity change, negative = inhibition, actives largely listed as inhibitors. 0.2% of 350,000 active. AID 2528;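 note: plate controls were vehicle for no effect and no enzyme for full effect; nearly all actives have a fitted effect of over 35% in size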
APE1 inh: APE1 (human) endonuclease inhibition. P27695. 0.35% of 350,000 active. recombinant APE1, TAMRA/BHQ-2 abasic DNA cleavage fluorescence. Potency, µM (series often up to 65.8 µM), inactives show at the top dose activity change, negative = inhibition, usual class: inhibitors;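 note: plate controls were vehicle for no effect and reference inhibitor for full effect; nearly all actives have a fitted effect of over 55% in size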
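APE1 at 0.75 nM final was preincubated with compound 15 min at room temperature, then 50 nM double-stranded THF abasic-site substrate (5'-TAMRA/3'-BHQ-2) was added. Fluorescence (ex 525/em 598 nm) was read kinetically; third-minus-first read gave activity.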
PGK inhibitor: T. brucei PGK inhibition; P07378; PGK/GAPDH coupled, Kinase-Glo luminescence, 60 min; Potency, µM (titrated, usually from 57.5 µM), inactives show at the top dose activity change, negative = inhibition, hits mostly inhibitors; 0.043% of 380,000 active; AID 602233; note: nearly all actives have a fitted effect of over 60% in size
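Luminescent ATP detection (Kinase-Glo Plus) follows a 60-minute room-temperature incubation, with wells lacking PGK as controls. Buffer: 100 mM TEA (pH 7.6), 5 mM MgCl2, 0.01% Tween-20. Coupling enzyme GAPDH (100 nM final) supplies unstable 1,3-BPG in-well.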
RECQ1 inh-1: RECQ1 (human) helicase inhibition. RECQ1 DNA unwinding, red fluorescence kinetic read. Potency, µM (doses to about 57.3 µM), for inactives: at the top dose activity, negative = inhibition, actives largely listed as inhibitors. 0.54% of 240,000 active;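 note: plate controls were vehicle for no effect and no enzyme for full effect; nearly all actives have a fitted effect of over 30% in size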
Target sequence (P46063 whole entry, looked up): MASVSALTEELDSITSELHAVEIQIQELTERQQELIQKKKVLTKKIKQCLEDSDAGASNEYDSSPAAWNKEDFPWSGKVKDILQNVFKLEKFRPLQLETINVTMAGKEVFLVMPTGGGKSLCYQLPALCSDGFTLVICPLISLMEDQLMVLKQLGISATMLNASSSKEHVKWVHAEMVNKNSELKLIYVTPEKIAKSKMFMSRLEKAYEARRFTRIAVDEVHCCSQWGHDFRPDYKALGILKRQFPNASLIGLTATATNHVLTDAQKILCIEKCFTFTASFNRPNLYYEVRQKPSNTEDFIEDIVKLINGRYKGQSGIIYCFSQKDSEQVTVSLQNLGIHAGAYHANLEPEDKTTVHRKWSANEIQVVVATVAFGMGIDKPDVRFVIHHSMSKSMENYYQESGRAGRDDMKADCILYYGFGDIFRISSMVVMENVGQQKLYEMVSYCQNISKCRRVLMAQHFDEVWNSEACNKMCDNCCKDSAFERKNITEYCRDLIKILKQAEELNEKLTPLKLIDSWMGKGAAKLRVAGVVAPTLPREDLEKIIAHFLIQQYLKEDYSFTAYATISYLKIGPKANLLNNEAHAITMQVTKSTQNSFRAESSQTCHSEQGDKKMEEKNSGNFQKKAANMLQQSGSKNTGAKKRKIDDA
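RECQ1T1 50 nM; forked duplex (20 bp + 30-nt ss tails) 200 nM, ATP 2 mM final; pH 8.0, 2 mM MgCl2, 2.5 ug/ml poly(dI-dC); 15 min compound preincubation; discontinuous kinetic read over 2 h at RT.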
FEN1 inhibitor: human FEN1 inhibition | P39748 | Recombinant FEN1 flap cleavage, fluorescence, 15 min | Potency, µM (highest dose often 114 µM), without a hit: top-dose activity change, negative = inhibition, hits mostly inhibitors | 0.35% of 390,000 active; note: nearly all actives have a fitted effect of over 65% in size
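Compounds are tested as a concentration series against 10 nM FEN1; after a 15 min room-temperature preincubation, 50 nM substrate starts cleavage, with plate reads at 0 and 15 min. Normalized responses are fitted by a Hill equation.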
RECQ1 conf: confirmation of human RECQ1 helicase inhibitors. Potency, µM (doses to about 229 µM), inactives show at the top dose activity change, negative = inhibition, most hits filed as inhibitors. RECQ1 helicase DNA unwinding, fluorescence. shares compounds with RECQ1 inh-1. AID 2708. 28% of 610 active; note: nearly all actives have a fitted effect of over 45% in size
ADP FP counter: displaces ADP in a fluorescence polarization counter-screen for RECQ1 hits. shares compounds with RECQ1 inh-1. ADP fluorescence polarization displacement counterscreen. Potency, µM (highest dose often 228 µM), for the others: top-dose activity change, negative = inhibition, most hits filed as inhibitors. 27% of 530 active. AID 2711; note: nearly all actives have a fitted effect of over 45% in size
RECQ1 inh-2: blocks human RECQ1 DNA unwinding; shares compounds with RECQ1 inh-1; recombinant RECQ1 DNA unwinding, red fluorescence; Potency, µM (titrated, usually from 119 µM), for the others: at the highest dose activity, negative = inhibition, hits mostly inhibitors; 15% of 1,100 active; AID 504841; note: nearly all actives have a fitted effect of over 50% in size
* hit, by the source's call; i = inactive; ? = inconclusive; / = not tested or not shown; ! = a repeat was not active; [ ] = remark or other dose. Calls come from the whole dose curve; as a rule, active = well fitted curve in the direction sought with a large enough effect; inconclusive = small, poorly fitted or top-dose-only effect, or another doubt; inactive = no such curve, though single readings can be large; an effect the other way counts as inactive or inconclusive. Unless noted, % is set by controls: 0 for no effect and ±100 for the full control effect; potency is the fitted concentration of half-maximal effect.

SMILES	GLS inhibitor	BLM helicase inh	APE1 inh	PGK inhibitor	RECQ1 inh-1	FEN1 inhibitor	RECQ1 conf	ADP FP counter	RECQ1 inh-2
CC[C@@H](CO)NC(=O)[C@@H]1C=C2c3cccc4[nH]cc(c34)C[C@H]2N(C)C1	4%	-17%	?	0%	35µM*	-19%	3%	112µM*	/
CC(C)[C@@]1(NC(=O)[C@H]2C[C@H]3c4cccc5[nH]cc(c45)C[C@@H]3N(C)C2)O[C@]2(O)[C@H]3CCCN3C(=O)CN2C1=O (tested in a mixture with another compound)	8%	/	/	/	/	/	/	/	/
CCC(C=C[C@@H]1OC(=O)C=C[C@H]1C)=C[C@H](C)CC=CC(C)=C[C@@H](C)C(=O)[C@@H](C)[C@H](O)[C@@H](C)CC(C)=CC(=O)O	/	?	?	/	?	/	/	/	1.3µM*
Cn1c(O)c(/C=N/NC(=O)c2ccncc2)c(=O)[nH]c1=S	15%	-3%	?	-10%	3.2µM*	-3%	?	34%[91.9 µM]	32µM*
CCCCNC(=O)c1c(N)n(CCCOC)c2nc3ccccc3nc12	-3%	?	-10%	-7%	?	?	/	/	-11%
CC[N+](=O)[O-]	/	/	1%	/	4%	/	/	/	/
CCCCNC(=O)Oc1c(Br)cc2sc(=O)oc2c1Br	/	-9%	?	/	11µM*	/	5%[114 µM]	12%[91.9 µM]	/
CC1COC2=C1C(=O)C(=O)c1c2ccc2c1CCCC2(C)C (centres undefined)	/	?	?	/	13µM*!	/	100µM*	28µM*	/
CCOC(=O)c1ccc(N=Cc2c(O)n(-c3ccccc3F)c(=S)[nH]c2=O)cc1	-4%	0%	10%	-9%	32µM*	?	/	/	-13%
CCCSC(=O)Cl	/	/	-1%	/	-16%	/	/	/	/
CCN1C(=O)/C(=C/c2ccc3c(c2)CCN3CCCCl)C(=O)NC1=S	1%	?	-11%	-12%	-5%	?	/	/	/
C=C1C(=O)O[C@@H]2C[C@@H](C)[C@@H]3C=CC(=O)[C@@]3(C)[C@@H](OC(=O)CC(=O)O[C@H]3[C@@H]4C(=C)C(=O)O[C@@H]4C[C@@H](C)[C@@H]4C=CC(=O)[C@]43C)[C@H]12	-17%	22µM*	-11%	?	25µM*	?	14µM*	-4%[91.9 µM]	/
COc1ccc2c3c1O[C@H]1[C@@H](O)C=C[C@H]4[C@@H](C2)NCC[C@@]341	/	/	-3%	/	/	/	/	/	/
Nc1ccc(Cl)cc1C(=O)c1ccccc1Cl	-18%	-9%	-3%	i	25µM*	11%	/	/	-20%
ClC(Cl)C(Cl)Cl	/	/	0%	/	11%	/	/	/	/
O=C(O)CCn1cc(C=C2C(=O)NC(=O)NC2=O)c(-c2cc3ccccc3oc2=O)n1	0%	3%	-8%	-6%	21%	-10%	15%	-3%	/
